For experiment [1], the system named is Plasmodium falciparum Sir2 (PF13_0152, Sir2A). In words: Plasmodium falciparum Sir2A binding compounds – biochemical, small-molecule microarray, 635 nm fluorescence, primary screen (AID 1098).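 Also: score merges spot fluorescence intensity with its signal-to-noise ratio.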 The note with it: fluorescence 635 nm, higher = more signal.
Experiment [2] in a line: probe aDKK1 binding to arrayed compounds – biochemical, biotinylated probe, 635/667 nm fluorescence, primary screen (AID 1099).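 Also: score merges 667nm spot fluorescence with signal to noise across triplicate slides; reference of the scale not given here.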 The note with it: small-molecule microarray, higher = more signal.
Experiment [3] can be described thus: probe aCHRDL2 binding to arrayed compounds – biochemical, biotinylated probe, 635/667 nm fluorescence, primary screen (AID 1100). The note with it: small-molecule microarray, higher = more signal.
Experiment [4] is described as follows: change in splice reporter luminescence, either direction, cell-based, HEK293, spliceosome inhibition project, primary screen (AID 1101).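 Also: HEK293 cells carrying a splicing-competent luciferase reporter gene; test concentration not given here.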 As to conditions: HEK293 splicing luciferase reporter, 24 h, higher = more signal, called active from +8 up or from −8 down.
Experiment [5] addresses Fibroblast growth factor 10 (Homo sapiens) (UniProt O15520). Briefly: compounds binding fibroblast growth factor 10 – biochemical, small-molecule microarray, 635 nm fluorescence, primary screen (AID 1102). As to conditions: FGF10 binding, fluorescence 635 nm, higher = more signal.
In experiment [6] the test system is glycogen synthase kinase-3 (GSK3A per assay name; protocol says GSK3B). Briefly: compounds binding glycogen synthase kinase-3 – biochemical, small-molecule microarray, 635 nm fluorescence, GSK3A, primary screen (AID 1103). Also: the record names both GSK3A and GSK3B. As to conditions: fluorescence 635 nm, higher = more signal.
Experiment [7] deals with Epidermal growth factor receptor (Homo sapiens) (UniProt P00533). In words: compounds binding epidermal growth factor receptor – biochemical, small-molecule microarray, 635 nm fluorescence, primary screen (AID 1104).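 Also: score merges 667 nm emission intensity with spot signal to noise over triplicate slides.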 As to conditions: EGFR binding, higher = more signal.
Epidermal growth factor receptor (Homo sapiens), sequence (P00533 whole entry, looked up): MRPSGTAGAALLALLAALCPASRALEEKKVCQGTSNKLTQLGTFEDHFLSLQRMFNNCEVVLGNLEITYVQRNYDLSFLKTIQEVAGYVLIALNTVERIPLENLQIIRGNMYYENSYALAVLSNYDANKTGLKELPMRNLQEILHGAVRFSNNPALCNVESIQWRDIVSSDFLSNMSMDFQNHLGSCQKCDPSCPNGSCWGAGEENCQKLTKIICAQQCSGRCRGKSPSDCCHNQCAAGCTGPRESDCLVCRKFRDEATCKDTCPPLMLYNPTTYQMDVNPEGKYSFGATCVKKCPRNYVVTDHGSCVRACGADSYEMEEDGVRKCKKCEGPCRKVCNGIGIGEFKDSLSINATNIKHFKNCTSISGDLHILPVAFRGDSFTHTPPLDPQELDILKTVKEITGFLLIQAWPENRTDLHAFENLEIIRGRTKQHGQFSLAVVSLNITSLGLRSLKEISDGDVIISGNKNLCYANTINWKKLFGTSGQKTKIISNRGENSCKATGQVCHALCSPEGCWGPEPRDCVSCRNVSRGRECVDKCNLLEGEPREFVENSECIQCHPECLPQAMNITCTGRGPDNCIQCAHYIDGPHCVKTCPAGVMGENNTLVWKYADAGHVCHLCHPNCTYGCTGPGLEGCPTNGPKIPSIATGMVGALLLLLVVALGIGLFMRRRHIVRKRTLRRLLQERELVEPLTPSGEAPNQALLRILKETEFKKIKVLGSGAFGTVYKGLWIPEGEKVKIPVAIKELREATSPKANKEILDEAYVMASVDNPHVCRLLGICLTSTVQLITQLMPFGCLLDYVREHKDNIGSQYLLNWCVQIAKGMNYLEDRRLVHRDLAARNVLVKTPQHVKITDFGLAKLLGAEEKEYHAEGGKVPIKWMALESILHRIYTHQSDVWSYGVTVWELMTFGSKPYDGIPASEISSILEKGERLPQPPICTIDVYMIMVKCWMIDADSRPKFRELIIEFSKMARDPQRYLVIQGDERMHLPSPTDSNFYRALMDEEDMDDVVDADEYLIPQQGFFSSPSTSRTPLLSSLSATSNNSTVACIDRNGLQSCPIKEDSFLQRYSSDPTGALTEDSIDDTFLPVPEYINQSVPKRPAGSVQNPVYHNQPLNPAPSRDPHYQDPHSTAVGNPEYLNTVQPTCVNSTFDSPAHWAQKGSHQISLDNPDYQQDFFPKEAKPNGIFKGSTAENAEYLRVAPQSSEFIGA
The target in experiment [8] is Follistatin-related protein 3 (Homo sapiens) (UniProt O95633). Briefly: compounds binding follistatin-related protein 3 – biochemical, small-molecule microarray, 635 nm fluorescence, primary screen (AID 1105).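 Also: score merges emission near 667 nm and signal to noise per printed spot across three slides.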 The note with it: FSTL3 binding, higher = more signal.
Follistatin-related protein 3 (Homo sapiens), sequence (O95633 whole entry, looked up): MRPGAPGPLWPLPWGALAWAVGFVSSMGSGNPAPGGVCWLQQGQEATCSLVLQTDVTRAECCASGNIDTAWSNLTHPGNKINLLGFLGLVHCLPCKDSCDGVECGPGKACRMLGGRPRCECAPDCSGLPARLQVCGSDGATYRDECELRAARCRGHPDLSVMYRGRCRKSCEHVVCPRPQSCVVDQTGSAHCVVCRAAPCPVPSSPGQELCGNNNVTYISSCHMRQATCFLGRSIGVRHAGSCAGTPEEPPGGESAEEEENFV
Experiment [9] deals with Dickkopf-related protein 1 (Homo sapiens) (UniProt O94907). Briefly: small molecules binding DKK1 protein – biochemical, small-molecule microarray, 635 nm fluorescence scan, primary screen (AID 1106).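 Also: score merges emission near 667 nm with signal to noise over three replicate slides.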 As to conditions: higher = more signal.
Dickkopf-related protein 1 (Homo sapiens), sequence (O94907 whole entry, looked up): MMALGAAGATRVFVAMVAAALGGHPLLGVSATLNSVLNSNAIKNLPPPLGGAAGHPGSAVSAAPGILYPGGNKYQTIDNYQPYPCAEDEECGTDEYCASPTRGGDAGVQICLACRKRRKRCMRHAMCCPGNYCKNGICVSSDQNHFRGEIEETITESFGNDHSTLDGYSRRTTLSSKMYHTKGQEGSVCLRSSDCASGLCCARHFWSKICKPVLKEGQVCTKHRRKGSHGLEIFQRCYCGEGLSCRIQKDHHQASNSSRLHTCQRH
Experiment [10] deals with Inhibin beta A chain (activin A). Briefly: small molecules binding activin A – biochemical, small-molecule microarray, 635 nm fluorescence scan, primary screen (AID 1107).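 Also: mouse activin A protein probed at 4.33 µg/mL on printed slides; score merges bound-protein fluorescence near 667 nm with spot signal-to-noise.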 The note with it: INHBA, higher = more signal.

Active and inactive are the calls of the source.

Fibroblast growth factor 10 (Homo sapiens), sequence (O15520 whole entry, looked up): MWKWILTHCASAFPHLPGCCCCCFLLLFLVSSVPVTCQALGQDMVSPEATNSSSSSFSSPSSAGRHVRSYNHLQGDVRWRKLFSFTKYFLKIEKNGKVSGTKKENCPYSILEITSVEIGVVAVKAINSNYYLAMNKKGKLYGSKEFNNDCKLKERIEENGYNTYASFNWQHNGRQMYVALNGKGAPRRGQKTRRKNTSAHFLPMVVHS

For the molecule `O=C1OCCC/C=C\[C@H]2OC34C=CCN(Cc5ccccc5)C(=O)[C@H]3N(CCCO)C(=O)[C@@H]4C12` (stereo not given in full), the composite z-score in [1] was 1.26; in [2], -0.0379; in [3], 0.794; in experiment [5], -0.967; in experiment [6], -0.972; in experiment [7], -1.55. In addition, the composite z-score was -1.57 in [8], -1.66 in experiment [9] and -0.583 in experiment [10]. Also, in [4], the z-score is 0.422 (inactive).

Consider `COC(=O)[C@]1(CCC(=O)OC(C)(C)C)N=C(c2ccc(OCCCO)cc2)O[C@@H]1c1ccccc1CN=[N+]=[N-]`, for which the composite z-score is 1.09 in experiment [1]; 1.09 in experiment [2]; 1.07 in experiment [3]; 0.432 in [5]; -0.109 in [6]; -0.843 in experiment [7]. The composite z-score was -0.307 in experiment [8], -0.696 in experiment [9] and 0.26 in experiment [10]. Besides, the z-score in experiment [4] is -1.03 (inactive).

Take `CCCC[C@@H]1C[C@H]1[C@@H](NC(=O)c1ccco1)c1ccc(-c2ccccc2)cc1`: the composite z-score in experiment [1] is -0.338; in experiment [2] it was 0.189; in [3], 0.272; in experiment [5], 0.222; in experiment [6], 0.118; in experiment [7], -0.0501. Further, the composite z-score in experiment [8] was -0.0483; in [9], -0.426; in experiment [10], 0.39. In addition, in experiment [4], the z-score was -1.61 (inactive).

With `COCCOC(=O)N1C(=O)[C@@]2(c3cc(C#CCNC(N)=O)ccc31)[C@H](C(=O)N1CCN(c3ncccn3)CC1)[C@H]1C(=O)O[C@H](c3ccccc3)[C@H](c3ccccc3)N1[C@@H]2c1ccc(OCCO)cc1`, the composite z-score was 1.08 in [1]; 0.223 in [2]; 0.329 in experiment [3]; 1.01 in experiment [5]; -0.0506 in [6]; 0.498 in [7]. Further, the values for the composite z-score in experiment [8], in experiment [9] and in experiment [10] were 1.37, 0.204 and 0.63, respectively. Besides, the z-score in experiment [4] is -0.729 (inactive).

Turning to `CC1CC/C=C\[C@H]2OC34C=CCN(Cc5ccccc5)C(=O)[C@H]3N(CCCO)C(=O)[C@@H]4C2C(=O)O1` (stereo not given in full), the composite z-score in experiment [1] was 0.881; in experiment [2], -0.307; in experiment [3], 0.45; in experiment [5] it was -1.14; in [6], -0.657; in [7], -0.574. In addition, the composite z-score in experiment [8] was -1.07; in experiment [9] it was -0.538; in experiment [10], -0.192. Further, the z-score in [4] is -0.0477 (inactive).

Consider `O=C(NCCO)C1=C[C@H](Oc2ccccc2I)[C@@H](O)[C@H](N(Cc2ccco2)C(=O)Cc2ccccc2)C1`, for which the composite z-score in [1] is -0.012; in experiment [2] it was -0.223; in [3], -0.453; in [5], 0.556; in experiment [6], 0.349; in [7] it was 0.508. Moreover, the composite z-score in experiment [8] came out at 0.468; in experiment [9], 0.431; in experiment [10], 0.497. For the same molecule, in experiment [4], the z-score is -0.0906 (inactive).

As to `CCS[C@H]1[C@@H](C(=O)O)[C@H](c2ccc(C)cc2)N(S(=O)(=O)c2ccc(C)cc2)[C@@H]1CC`, the composite z-score is 0.673 in experiment [1]; 0.686 in experiment [2]; 0.907 in experiment [3]; 1.14 in experiment [5]; 0.793 in [6]; 0.0771 in experiment [7]. The composite z-score in experiment [8] was 1.1; in [9], -0.0423; in [10], 0.626. The z-score in experiment [4] is 0.269 (inactive).

As to `NCCCCCCNC(=O)[C@@H]1C[C@@H]2C(=O)NCC(=O)N2[C@@H]1c1ccc(O)cc1`, the composite z-score is 1.45 in experiment [1]; -0.0828 in experiment [2]; -0.0743 in experiment [3]; 1.05 in [5]; 1.3 in [6]; 0.574 in experiment [7]. Besides, the results for the composite z-score in [8], in experiment [9] and in experiment [10] were 1.3, 1.6 and 0.802, respectively. The z-score in experiment [4] is -0.481 (inactive).

For the molecule `C=CCC(OC(C)=O)[C@@H]1[C@@H](N(Cc2cccc3ccccc23)C(=O)c2ccc(-c3ccccc3)cc2)c2cc(OCCCO)ccc2N1C(=O)c1ccc2ccccc2c1` (stereo not given in full), the composite z-score in [1] was -0.101; in [2], 0.25; in experiment [3], 0.357; in experiment [5], 0.0842; in [6] it was 0.293; in experiment [7], 0.24. The composite z-score in experiment [8] is 0.476; in experiment [9], -0.601; in [10] it was 1.28. Also, the z-score in [4] was -0.157 (inactive).

Turning to `C=CC[C@]1(C(=O)NCCCOC)N=C(c2ccc(OCCCO)cc2)O[C@H]1c1ccccc1CN=[N+]=[N-]`, the composite z-score was 1.17 in experiment [1]; 1.45 in [2]; 1.17 in experiment [3]; 0.944 in [5]; 1.22 in [6]; 0.0673 in experiment [7]. Further, the composite z-score was 0.612 in experiment [8], 0.496 in [9] and 1.21 in [10]. In experiment [4], the z-score is 0.822 (inactive).

Take `C#C[C@H](O[Si](C#Cc1ccc(Oc2ccccc2)cc1)(C(C)C)C(C)C)c1ccccc1`: the composite z-score in [1] stood at 1.39; in experiment [2], 0.629; in [3], 0.0024; in experiment [5] it was 0.406; in experiment [6], 0.639; in experiment [7], 0.144. Further, the composite z-score was 0.563 in experiment [8], -0.0522 in experiment [9] and -0.0811 in experiment [10]. For the same molecule, the z-score in [4] is -0.855 (inactive).

As to `COC(=O)[C@@]1(Cc2ccccc2)N=C(c2ccc(OCCCO)cc2)O[C@H]1c1ccccc1`, the composite z-score in experiment [1] was 1.65; in [2] it was 0.206; in [3], 0.893; in experiment [5] it was 0.0071; in [6], 0.319; in [7] it was -1.08. Further, the composite z-score in [8] was -1.05; in experiment [9] it was -0.862; in [10], 0.599. Moreover, in experiment [4], the z-score was 6.38 (inactive).

As to `CC(C)CNC(=O)[C@@]1(Cc2ccccc2I)c2ccccc2C(=O)N(C2CCCCC2)[C@H]1c1ccc(CO)cc1`, the composite z-score in experiment [1] was 1.53; in [2], 0.778; in experiment [3], 1.02; in [5], 0.51; in experiment [6], -0.218; in experiment [7], -0.272. The composite z-score in [8] is 0.248; in experiment [9], -0.271; in experiment [10] it was 0.504. Further, the z-score in experiment [4] is 1.14 (inactive).

Consider `CC1CC/C=C\[C@H]2OC34C=CCN(C(C)(C)C)C(=O)[C@H]3N(C(C)CO)C(=O)[C@@H]4C2C(=O)O1` (stereo not given in full), for which the composite z-score in experiment [1] was -1.24; in [2] it was -0.366; in [3] it was -0.266; in [5], -0.443; in experiment [6] it was -0.948; in experiment [7], -0.698. The figures for the composite z-score in experiment [8], in experiment [9] and in experiment [10] were -0.268, -0.007 and 1.28, respectively. The z-score in experiment [4] is 1.11 (inactive).

For `CCCCCCc1nc(-c2ccc(OC)nc2)cc2c1[Si](C(C)C)(C(C)C)O[C@H]2c1ccccc1`, the composite z-score was 1.33 in [1]; -0.0653 in experiment [2]; -0.459 in [3]; 0.289 in experiment [5]; -0.0539 in [6]; 0.31 in [7]. The composite z-score in experiment [8] came out at 0.633; in [9] it was 0.117; in [10], 0.318. The z-score in [4] is -0.0107 (inactive).

As to `CC(C)C(=C=CC[C@@H](O)c1ccc(OCCO)cc1)C[C@@H](O)COCc1ccccc1`, the composite z-score in [1] is 0.413; in [2], -0.133; in experiment [3], -0.222; in [5], 1.23; in experiment [6], 0.099; in [7], -0.516. The composite z-score was 0.478 in experiment [8], -0.198 in experiment [9] and 0.992 in experiment [10]. Further, the z-score in experiment [4] is -1.97 (inactive).

Source of the values: PubChem BioAssay.
